Assay outcomes as filed in PubChem BioAssay.
Glyco luc inh: N-linked glycosylation inhibition | D54 ERlucT glycosylation luciferase reporter, 24 h; percent of 100 nM tunicamycin response | reporter increase, % at 12.5 µM | 360,000 tested, 0.23% active | AID 588692;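 active = mean luciferase reporter signal, scaled so untreated is 0 and the glycosylation-blocking control 100, at or above a set limit in every replicate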;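 also: luciferase carries N-glycosylation sites so blocking glycosylation raises the light; 0% = median of neutral control wells and 100% = median of 100 nM tunicamycin wells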
ALR inh: human ALR oxidase inhibition via reduced H2O2 | P55789 | purified ALR, DTT oxidation, H2O2 HRP-luminol luminescence | inhibition, % (concentration not given with the values) | 290,000 tested, 3.8% active;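 active = mean replicate inhibition above about 79%, with every replicate also reaching it, limit read from the data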
CDK5 p35 inh: CDK5/p35 (human) kinase inhibition; Q00535+Q15078; Recombinant CDK5/p35, ADP-Glo luminescence, 60 min; inhibition, % at 10 µM; 330,000 tested, 0.01% active; AID 488839;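 active = highest replicate inhibition of at least 50% and at least 75% of replicates reaching 50%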;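 also: plate controls were DMSO neutral control for no effect and GW8510 at 10 µM for full effect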
Target sequence (Q00535 whole entry, looked up): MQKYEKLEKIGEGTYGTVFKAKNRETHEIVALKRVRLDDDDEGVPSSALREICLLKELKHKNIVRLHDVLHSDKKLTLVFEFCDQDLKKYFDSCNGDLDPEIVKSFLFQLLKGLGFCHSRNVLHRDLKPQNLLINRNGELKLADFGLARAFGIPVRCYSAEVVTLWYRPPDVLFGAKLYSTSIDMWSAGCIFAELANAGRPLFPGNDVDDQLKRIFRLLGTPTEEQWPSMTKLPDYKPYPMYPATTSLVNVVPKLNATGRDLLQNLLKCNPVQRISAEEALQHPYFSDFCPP
Target sequence (Q15078 whole entry, looked up): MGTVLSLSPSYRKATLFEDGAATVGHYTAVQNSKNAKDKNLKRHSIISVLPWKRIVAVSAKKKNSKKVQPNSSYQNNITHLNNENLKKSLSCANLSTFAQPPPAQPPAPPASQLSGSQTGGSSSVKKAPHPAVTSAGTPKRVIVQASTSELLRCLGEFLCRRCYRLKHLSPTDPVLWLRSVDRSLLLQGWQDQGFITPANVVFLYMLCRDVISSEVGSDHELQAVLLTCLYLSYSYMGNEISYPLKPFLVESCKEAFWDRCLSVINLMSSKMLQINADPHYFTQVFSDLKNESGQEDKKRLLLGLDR
CASP6 VEID inh: caspase-6 (human) enzyme inhibition; purified caspase-6, Z-VEID-R110 cleavage fluorescence; inhibition, % at 12.5 µM; 350,000 tested, 0.53% active; AID 686996;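 active = mean inhibition across replicates at least about 35%, with every replicate also reaching that limit, limit read from the data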;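 also: 0% = median of neutral control wells and 100% = no fluorescence left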
Mot1-301 SUMO: blocks SUMOylation pathway, rescuing yeast Mot1-301 growth; S. cerevisiae Mot1-301 growth rescue, ATP luminescence, 38.5C; percent above DMSO median, 100 means doubled; growth rescue, % at 18.8 µM; 320,000 tested, 1% active;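 active = every valid replicate shows activation above 250% relative to neutral control wells; inactive = the rest, any valid replicate at or below 250%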;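 also: OY570 slx delta 5 strain wells were the positive control but not used for scaling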
NSD2 inh: NSD2 (human) methyltransferase inhibition | 310,000 tested, 0.54% active | inhibition, % at 12.5 µM | O96028 | NSD2 peptide methylation, AlphaScreen, 120 min | AID 743445; in the data active = inhibition above about 50%
Active calls of the source: *. An excerpt weighted towards active compounds, which were near 3.9% of everything screened.

How did C[C@@H]1CCCCO[C@@H](CN(C)C)[C@@H](C)CN([C@H](C)CO)C(=O)c2cc(NS(C)(=O)=O)ccc2O1 do in these assays?
CASP6 VEID inh: 2

Results for O=C(C[C@H]1C=C[C@H](NS(=O)(=O)c2ccc(F)cc2)[C@H](CO)O1)NC1CCCCC1 ?
CASP6 VEID inh: 0

How did Oc1ccccc1Cn1nnc2ccccc21 do in these assays?
Glyco luc inh: -2; CDK5 p35 inh: 1; CASP6 VEID inh: -2; Mot1-301 SUMO: 238; NSD2 inh: 19

How did NC(=O)c1ccccc1NC(=O)c1ccc2ccccc2c1 do in these assays?
Glyco luc inh: -9; ALR inh: -2; CDK5 p35 inh: 0; CASP6 VEID inh: 0; Mot1-301 SUMO: -8; NSD2 inh: -2

Results for Cc1cc(=O)oc2c(CN3CCCCC3)c(O)ccc12 ?
Glyco luc inh: 0; CDK5 p35 inh: -1; CASP6 VEID inh: 2; NSD2 inh: -1

How did C=CCN1C=CC(=C/C=C(/C#N)C(=O)OCC)C=C1 do in these assays?
Glyco luc inh: -14; ALR inh: 84*; CDK5 p35 inh: 0; Mot1-301 SUMO: -21; NSD2 inh: 7

Results for COc1cc(/C=N/NC(=O)CN(Cc2ccccc2)S(=O)(=O)c2ccc3c(c2)OCCO3)ccc1O ?
Glyco luc inh: -4; ALR inh: 67; CDK5 p35 inh: 0; CASP6 VEID inh: -2; Mot1-301 SUMO: 0; NSD2 inh: -1

How did CO[C@@H]1CN(C)C(=O)c2cc(NC(=O)CC(F)(F)F)ccc2OC[C@H](C)N(C(=O)c2ccccc2F)C[C@@H]1C do in these assays?
CASP6 VEID inh: 0

Results for Cc1ccc(S(=O)(=O)Nc2ccc3c(c2)C(=O)N([C@@H](C)CO)C[C@@H](C)[C@H](CN(C)S(C)(=O)=O)OCCCC[C@@H](C)O3)cc1 ?
CASP6 VEID inh: 1

Results for CC=Cc1ccc2n(c1=O)C[C@H]1[C@H](CO)[C@@H](C(=O)N(C)C)[C@@H]2N1C(=O)c1ccc(F)cc1 (mixture of isomers) ?
CASP6 VEID inh: -2

What do the screens show for `COc1ccc(/C=C2\SC(=O)N(CC(=O)NCCCn3ccnc3)C2=O)cc1`?
Glyco luc inh: 1; ALR inh: -5; CASP6 VEID inh: 50*; Mot1-301 SUMO: -8; NSD2 inh: 3

Results for O=C(CCN1CCCCC1)NCC[C@@H]1CC[C@H](NS(=O)(=O)c2cccc(F)c2)[C@@H](CO)O1 ?
CASP6 VEID inh: -14

Results for CC(C)c1nc2ccc(Br)cn2c1NC1CCCC1 ?
Glyco luc inh: 2; ALR inh: 99*; CDK5 p35 inh: -1; CASP6 VEID inh: 4; Mot1-301 SUMO: -7; NSD2 inh: 2

How did COc1cc(/C=N/NC(=O)c2ccccc2)ccc1O do in these assays?
Glyco luc inh: 2; ALR inh: 100*; CDK5 p35 inh: 1; CASP6 VEID inh: -3; Mot1-301 SUMO: -3; NSD2 inh: -2

How did COc1cc2c(=O)n(CCCN3CCOCC3)c(=S)[nH]c2c(OC)c1OC do in these assays?
Glyco luc inh: 1; ALR inh: 95*; CDK5 p35 inh: 0; Mot1-301 SUMO: 15

What do the screens show for `CCC(c1nnnn1C1CCCC1)N1CCN(c2ccccc2)CC1` (stereo unspecified)?
Glyco luc inh: -1; ALR inh: 99*; CDK5 p35 inh: 1; Mot1-301 SUMO: -2; NSD2 inh: 0

What do the screens show for `COc1ccc(/C=N/NC(=O)c2ccc(Cn3cc([N+](=O)[O-])cn3)o2)cc1O`?
Glyco luc inh: 1; ALR inh: 66; CDK5 p35 inh: 2; Mot1-301 SUMO: -1; NSD2 inh: 6

What do the screens show for `COCCn1c(C)cc(C2=NNC(=NC3CC3)SC2)c1C`?
Glyco luc inh: -22; ALR inh: 97*; CDK5 p35 inh: 13; CASP6 VEID inh: -1; Mot1-301 SUMO: -24; NSD2 inh: 17

How did O=C(O)c1cccc(N2C(=O)c3cc([N+](=O)[O-])cc4cc([N+](=O)[O-])cc(c34)C2=O)c1 do in these assays?
Glyco luc inh: -6; CDK5 p35 inh: 4; CASP6 VEID inh: 45*; Mot1-301 SUMO: -12; NSD2 inh: 34

What do the screens show for `O=c1c2ccccc2nc(COc2ccccc2)n1/N=C/c1c[nH]c2ccccc12`?
Glyco luc inh: -2; CDK5 p35 inh: 1; CASP6 VEID inh: 2; Mot1-301 SUMO: 50; NSD2 inh: -2

How did CCOc1ccccc1NC(=O)CSc1n[nH]c(N)n1 do in these assays?
Glyco luc inh: 0; ALR inh: 0; CDK5 p35 inh: 2; CASP6 VEID inh: 57*; Mot1-301 SUMO: 23; NSD2 inh: -3

Results for O=[N+]([O-])c1ccccc1-c1ccc(/C=N/n2cnnc2)o1 ?
Glyco luc inh: 0; CDK5 p35 inh: 0; Mot1-301 SUMO: 10; NSD2 inh: 7

What do the screens show for `CC(C)(C)C(=O)NC(=S)Nc1ccccc1N1CCCC1`?
Glyco luc inh: -1; ALR inh: 98*; CDK5 p35 inh: 0; CASP6 VEID inh: 1; Mot1-301 SUMO: 403; NSD2 inh: 3

Results for CCCCn1c(SCc2c(C)noc2C)nc2cc(S(N)(=O)=O)ccc21 ?
Glyco luc inh: 40*; CDK5 p35 inh: -3; Mot1-301 SUMO: 11; NSD2 inh: 0

What do the screens show for `O=C(O)[C@@H]1[C@@H](CO)[C@@H]2Cn3c(ccc(-c4cncnc4)c3=O)[C@@H]2N1C(=O)C1CCC1`?
CASP6 VEID inh: 3

What do the screens show for `CN(Cc1cc(=O)n2ccsc2n1)c1ccccc1`?
Glyco luc inh: 1; ALR inh: 98*; CDK5 p35 inh: 0; CASP6 VEID inh: -5; Mot1-301 SUMO: 11; NSD2 inh: 1

How did CCc1ccc(CCC(=O)Nc2ccc(Cl)cc2)o1 do in these assays?
Glyco luc inh: -2; ALR inh: 78*; CDK5 p35 inh: 2; CASP6 VEID inh: 2; Mot1-301 SUMO: -1; NSD2 inh: -2

Results for Cc1ccc(C)c(N2N=C(C(=O)OCc3nnc(-c4cccs4)o3)CCC2=O)c1 ?
Glyco luc inh: 0; CDK5 p35 inh: -2; CASP6 VEID inh: 4; NSD2 inh: 4

Results for C[C@@H]1CN([C@H](C)CO)C(=O)c2cccc(NS(=O)(=O)c3ccc(F)cc3)c2O[C@H]1CN(C)S(=O)(=O)c1ccc(F)cc1 ?
CASP6 VEID inh: -3

How did Cc1ccc(NC(=O)c2nc[nH]c2C(=O)N2CCc3ccccc3C2)cc1 do in these assays?
Glyco luc inh: 9; ALR inh: 0; CDK5 p35 inh: 0; CASP6 VEID inh: -2; Mot1-301 SUMO: -10

Results for O=C1NC(=O)/C(=C/c2ccc(O)cc2)S1 ?
Glyco luc inh: -5; ALR inh: 99*; CDK5 p35 inh: -3; CASP6 VEID inh: 8; Mot1-301 SUMO: 12; NSD2 inh: 1

Results for CC1CCN(C(=O)Cn2cc(C(F)(F)F)ccc2=O)c2ccccc2S1 (stereo unspecified) ?
Glyco luc inh: 0; ALR inh: -1; CDK5 p35 inh: 1; CASP6 VEID inh: 70*; Mot1-301 SUMO: -2; NSD2 inh: 0

What do the screens show for `O=C(O)c1cc(-c2ccco2)nc2ccc(Br)cc12`?
Glyco luc inh: 1; ALR inh: 98*; CDK5 p35 inh: -10; Mot1-301 SUMO: -20; NSD2 inh: -1

How did C=CCn1c(-c2cccc(Cl)c2)n[nH]c1=S do in these assays?
Glyco luc inh: -3; ALR inh: inconclusive; CDK5 p35 inh: 3; Mot1-301 SUMO: 42; NSD2 inh: 0
